According to PubChem BioAssay (NCI):
Compounds without any hit were thinned out: in the full panel of roughly 79,000, 15% have a hit. Calls of active or inactive are those of the source. No stated cut-off is given here; in the data, active means growth inhibition above about 70%; inactive means the rest.

Legend:
[1] = NCI Yeast Anticancer Drug Screen. Data for the rad52 strain (AID 147);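 further: 0% = growth of vehicle-treated control cultures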; details: S. cerevisiae rad52 mutant growth inhibition, stronger effect = higher value
Summary of the method: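 The repair-mutant yeast strain was incubated with compounds, then growth was read and inhibition derived relative to vehicle.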

[2] = NCI Yeast Anticancer Drug Screen. Data for the wt1 strain (AID 149);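 further: 0% = growth of vehicle-treated wt1 cultures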; details: S. cerevisiae wt1 strain (SPY 50644) growth inhibition, stronger effect = higher value
Summary of the method: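 Using yeast strain wt1, compound-induced growth inhibition was determined against vehicle-treated cultures.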

[3] = NCI Yeast Anticancer Drug Screen. Data for the rad50EPP+ strain (AID 151);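 further: 0% = growth of vehicle-treated control cultures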; details: S. cerevisiae rad50 mutant strain, stronger effect = higher value
Summary of the method: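 Vehicle-normalised growth inhibition; rad50EPP+ yeast strain, altered in DNA damage repair, compound-treated.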

[4] = NCI Yeast Anticancer Drug Screen. Data for the mgt1 strain (AID 153); details: S. cerevisiae mgt1 mutant growth inhibition, stronger effect = higher value
Summary of the method: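 Vehicle-normalized growth inhibition is determined in mgt1 yeast, a strain selected for a defined alteration in DNA repair or cell cycle control.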

[5] = NCI Yeast Anticancer Drug Screen. Data for the rad50 strain (AID 155);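 further: 0% = growth of vehicle-only cultures of the same strain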; details: S. cerevisiae rad50 strain growth inhibition, stronger effect = higher value
Summary of the method: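 Relative growth inhibition (compound vs vehicle) was measured in yeast with a defined repair-gene alteration.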

[6] = NCI Yeast Anticancer Drug Screen. Data for the mec2-1 strain (AID 157); details: S. cerevisiae mec2-1 strain, stronger effect = higher value
Summary of the method: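 Mutant yeast (mec2-1) grown with compound; growth inhibition relative to vehicle control reported.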

[7] = NCI Yeast Anticancer Drug Screen. Data for the rad14 strain (AID 159);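 further: 0% = growth of vehicle-treated control cultures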; details: S. cerevisiae rad14 strain growth inhibition, stronger effect = higher value
Summary of the method: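 Screen for anticancer potential: a yeast strain altered in DNA damage repair is grown with compound, and reduced growth is quantified against vehicle controls.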

[8] = NCI Yeast Anticancer Drug Screen. Data for the sgs1 mgt1 strain (AID 161);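 further: 0% = growth of cultures given vehicle only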; details: S. cerevisiae sgs1 mgt1 strain, stronger effect = higher value
Summary of the method: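 Compounds are added to genetically altered yeast, and growth is compared with cultures given vehicle alone to give percent inhibition.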

[9] = NCI Yeast Anticancer Drug Screen. Data for the CLN2oe strain (AID 163);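 further: 0% = growth of vehicle-only control cultures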; details: S. cerevisiae CLN2oe strain, stronger effect = higher value
Summary of the method: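 Compounds are applied to yeast harbouring a defined cell-cycle control change; reduced growth compared with vehicle-treated controls gives the value.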

[10] = NCI Yeast Anticancer Drug Screen. Data for the cln2 rad14 strain (AID 165);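 further: 0% = growth equal to vehicle treated cultures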; details: S. cerevisiae cln2 rad14 strain, stronger effect = higher value
Summary of the method: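 Readout is yeast growth inhibition versus vehicle-treated controls, using a strain with cln2 and rad14 alterations exposed to compound.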

[11] = NCI Yeast Anticancer Drug Screen. Data for the bub3 strain (AID 167); details: S. cerevisiae bub3 mutant strain, stronger effect = higher value
Summary of the method: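 Screening used yeast with an engineered genetic alteration affecting cell cycle control. Compound-exposed cultures were compared with vehicle cultures, and reduced growth was taken as inhibition.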

[12] = NCI Yeast Anticancer Drug Screen. Data for the wt2 strain (AID 169);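 further: 0% = growth of vehicle-treated yeast cultures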; details: S. cerevisiae wt2 strain growth inhibition, stronger effect = higher value
Summary of the method: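 Against vehicle-treated controls, the growth of yeast exposed to each compound was compared, and the inhibition was recorded.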

[13] = NCI Yeast Anticancer Drug Screen. Data for the mlh1 strain (AID 171);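 further: 0% = growth of vehicle-treated control cultures of the same strain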; details: S. cerevisiae mlh1 strain growth inhibition, stronger effect = higher value
Summary of the method: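 Measured: yeast growth. Reference: vehicle-treated controls. Organism: strain with a defined alteration affecting DNA damage repair or cell cycle control, treated with compound.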

[14] = NCI Yeast Anticancer Drug Screen. Data for the sgs1 strain (AID 173);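 further: 0% = growth of vehicle-only control cultures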; details: S. cerevisiae sgs1 mutant, stronger effect = higher value
Summary of the method: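 Each compound was added to cultures of the altered yeast strain. Growth was recorded, and inhibition was derived by comparison with vehicle controls.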

[15] = NCI Yeast Anticancer Drug Screen. Data for the mlh1 rad18 strain (AID 175); details: S. cerevisiae mlh1 rad18 strain growth inhibition, stronger effect = higher value
Summary of the method: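 Genetically defined yeast (DNA repair-deficient) exposed to compounds; growth inhibition determined relative to vehicle.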

[16] = NCI Yeast Anticancer Drug Screen. Data for the rad18 strain (AID 177); details: S. cerevisiae rad18 mutant growth inhibition, stronger effect = higher value
Summary of the method: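 Vehicle-treated cultures served as the baseline for scoring compound-induced growth inhibition in DNA-repair-mutant yeast.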

[17] = at 5.0 µM (retest, dose inferred, filed as 0.5)
[18] = at 50.0 µM (retest, dose inferred, filed as 5.0)

Measured: growth inhibition

OC(c1ccccc1)(c1ccccc1)c1nccc2ccccc12
active: [1]; at 100.0 µM 81% | [5]; at 100.0 µM 70% | [6]; at 50.0 µM 75% | [8]; at 50.0 µM 71.5% | [11]; at 100.0 µM 75% | [14]; at 100.0 µM 71% | [15]; [18] 74%
inactive: [1]; at 1.2 µM 40% | [1]; at 3.7 µM 39% | [1]; at 11.0 µM 48% | [1]; at 33.0 µM 62% | [2]; at 1.2 µM 3% | [2]; at 3.7 µM -3% | [2]; at 11.0 µM 26% | [2]; at 33.0 µM -2% | [2]; at 100.0 µM 29% | [3]; at 1.2 µM 14% | [3]; at 3.7 µM 14% | [3]; at 11.0 µM 32% | [3]; at 33.0 µM 13% | [3]; at 100.0 µM 0% | [4]; at 1.2 µM -11% | [4]; at 3.7 µM 8% | [4]; at 11.0 µM 11% | [4]; at 33.0 µM 15% | [4]; at 100.0 µM 51% | [5]; at 1.2 µM 4% | [5]; at 3.7 µM 15% | [5]; [17] 14% | [5]; at 11.0 µM 24% | [5]; at 33.0 µM 39% | [5]; [18] 50% | [5]; at 50.0 µM 67.7% | [6]; at 1.2 µM 0% | [6]; at 3.7 µM 3% | [6]; [17] 2% | [6]; at 11.0 µM 9% | [6]; at 33.0 µM 7% | [6]; [18] 40% | [6]; at 100.0 µM 49% | [7]; at 1.2 µM 3% | [7]; at 3.7 µM 2% | [7]; at 11.0 µM 3% | [7]; at 33.0 µM 3% | [7]; at 100.0 µM 39% | [8]; [17] -4% | [8]; [18] 58% | [9]; at 1.2 µM 25% | [9]; at 3.7 µM 34% | [9]; at 11.0 µM 28% | [9]; at 33.0 µM 35% | [9]; at 100.0 µM 59% | [10]; [17] 6% | [10]; [18] 7% | [10]; at 50.0 µM 55.4% | [11]; at 1.2 µM 14% | [11]; at 3.7 µM 22% | [11]; [17] 0% | [11]; at 11.0 µM 25% | [11]; at 33.0 µM 25% | [11]; [18] 45% | [11]; at 50.0 µM 60.6% | [12]; at 1.2 µM -56% | [12]; at 3.7 µM -17% | [12]; at 11.0 µM -31% | [12]; at 33.0 µM -21% | [12]; at 100.0 µM 38% | [13]; at 1.2 µM -2% | [13]; at 3.7 µM 12% | [13]; at 11.0 µM 5% | [13]; at 33.0 µM 14% | [13]; at 100.0 µM 54% | [14]; at 1.2 µM 15% | [14]; at 3.7 µM 3% | [14]; at 11.0 µM 4% | [14]; at 33.0 µM 16% | [15]; [17] 12% | [15]; at 50.0 µM 51% | [16]; at 1.2 µM 0% | [16]; at 3.7 µM 14% | [16]; at 11.0 µM 27% | [16]; at 33.0 µM 55% | [16]; at 100.0 µM 63%

O=S(=O)(NC1CCCC(c2ccccc2)C1)c1ccccc1 (stereo unspecified)
active: [1]; at 100.0 µM 90% | [4]; at 100.0 µM 95% | [5]; [18] 71% | [5]; at 100.0 µM 93% | [6]; at 100.0 µM 82% | [7]; at 100.0 µM 96% | [9]; at 100.0 µM 95% | [11]; [18] 76% | [11]; at 100.0 µM 87% | [12]; at 100.0 µM 90% | [13]; at 100.0 µM 82% | [14]; at 100.0 µM 97% | [15]; [18] 76% | [16]; at 100.0 µM 93%
inactive: [1]; at 1.2 µM 1% | [1]; at 3.7 µM 3% | [1]; at 11.0 µM 3% | [1]; at 33.0 µM 10% | [2]; at 1.2 µM -1% | [2]; at 3.7 µM -4% | [2]; at 11.0 µM 2% | [2]; at 33.0 µM -3% | [2]; at 100.0 µM 50% | [3]; at 1.2 µM -1% | [3]; at 3.7 µM 1% | [3]; at 11.0 µM -1% | [3]; at 33.0 µM 3% | [3]; at 100.0 µM 20% | [4]; at 1.2 µM -3% | [4]; at 3.7 µM -2% | [4]; at 11.0 µM -1% | [4]; at 33.0 µM -2% | [5]; at 1.2 µM 3% | [5]; at 3.7 µM 3% | [5]; [17] -9% | [5]; at 11.0 µM 2% | [5]; at 33.0 µM 11% | [5]; at 50.0 µM 18.2% | [6]; at 1.2 µM -8% | [6]; at 3.7 µM -2% | [6]; [17] -12% | [6]; at 11.0 µM -3% | [6]; at 33.0 µM 0% | [6]; [18] -7% | [6]; at 50.0 µM 24.6% | [7]; at 1.2 µM 1% | [7]; at 3.7 µM 2% | [7]; at 11.0 µM 2% | [7]; at 33.0 µM 4% | [8]; [17] -24% | [8]; [18] 23% | [8]; at 50.0 µM 19.4% | [9]; at 1.2 µM -4% | [9]; at 3.7 µM -4% | [9]; at 11.0 µM 2% | [9]; at 33.0 µM 9% | [10]; [17] -13% | [10]; [18] 16% | [10]; at 50.0 µM 50.8% | [11]; at 1.2 µM 1% | [11]; at 3.7 µM -1% | [11]; [17] -8% | [11]; at 11.0 µM 0% | [11]; at 33.0 µM 15% | [11]; at 50.0 µM 60.8% | [12]; at 1.2 µM -4% | [12]; at 3.7 µM -7% | [12]; at 11.0 µM -3% | [12]; at 33.0 µM -6% | [13]; at 1.2 µM -2% | [13]; at 3.7 µM 0% | [13]; at 11.0 µM -1% | [13]; at 33.0 µM 3% | [14]; at 1.2 µM -4% | [14]; at 3.7 µM 4% | [14]; at 11.0 µM -2% | [14]; at 33.0 µM 1% | [15]; [17] -26% | [15]; at 50.0 µM 57.8% | [16]; at 1.2 µM 0% | [16]; at 3.7 µM -2% | [16]; at 11.0 µM 1% | [16]; at 33.0 µM 3%

CC1(C)CC(=O)C(C(=O)Nc2cccs2)=C(O)C1
active: [1]; at 100.0 µM 99% | [2]; at 100.0 µM 99% | [3]; at 100.0 µM 98% | [4]; at 33.0 µM 92% | [4]; at 100.0 µM 98% | [5]; at 33.0 µM 70% | [5]; at 50.0 µM 88.8% | [5]; at 100.0 µM 98% | [6]; at 33.0 µM 78% | [6]; at 50.0 µM 93% | [6]; at 100.0 µM 98% | [7]; at 33.0 µM 92% | [7]; at 100.0 µM 98% | [8]; at 50.0 µM 93.3% | [9]; at 100.0 µM 99% | [10]; at 50.0 µM 89.4% | [11]; at 33.0 µM 82% | [11]; [18] 70% | [11]; at 50.0 µM 90.8% | [11]; at 100.0 µM 99%
inactive: [1]; at 1.2 µM -8% | [1]; at 3.7 µM 7% | [1]; at 11.0 µM 17% | [1]; at 33.0 µM 64% | [2]; at 1.2 µM 21% | [2]; at 3.7 µM 28% | [2]; at 11.0 µM 23% | [2]; at 33.0 µM 50% | [3]; at 1.2 µM -56% | [3]; at 3.7 µM -63% | [3]; at 11.0 µM -53% | [3]; at 33.0 µM 18% | [4]; at 1.2 µM 10% | [4]; at 3.7 µM 18% | [4]; at 11.0 µM 35% | [5]; at 1.2 µM 14% | [5]; at 3.7 µM 16% | [5]; [17] 26% | [5]; at 11.0 µM 18% | [5]; [18] 42% | [6]; at 1.2 µM 3% | [6]; at 3.7 µM -18% | [6]; [17] 6% | [6]; at 11.0 µM 20% | [6]; [18] 49% | [7]; at 1.2 µM -10% | [7]; at 3.7 µM 2% | [7]; at 11.0 µM 10% | [8]; [17] -5% | [8]; [18] 61% | [9]; at 1.2 µM 15% | [9]; at 3.7 µM 26% | [9]; at 11.0 µM 29% | [9]; at 33.0 µM 63% | [10]; [17] 23% | [10]; [18] 37% | [11]; at 1.2 µM 26% | [11]; at 3.7 µM 23% | [11]; [17] 16% | [11]; at 11.0 µM 41%
